In this test the test system is Sam68 (KHDRBS1). Put plainly: Sam68 small-molecule binders, primary screen, biochemical, small-molecule microarray, 635 nm fluorescence (AID 1125).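 Also: score merges 667 nm channel intensity with signal to noise over triplicate slides.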 Conditions: small-molecule microarray binding, higher = more signal.
The molecule `C=CCNC(=O)[C@H]1[C@@H]2C(=O)O[C@@H](c3ccccc3)[C@@H](c3ccccc3)N2[C@@H](c2ccc(O)cc2)[C@]12C(=O)Nc1ccc(C#CC3=CCCCC3)cc12` registered a composite z-score of 1.11.

As for `COC(=O)[C@@]1(Cc2ccccc2)[C@H]2c3cc(C(=O)N4CCCC4)n(Cc4ccc(C(F)(F)F)nc4)c3C[C@H]2CN1C(=O)c1ccccc1`, the composite z-score amounted to 1.31.

The molecule `O=C1OCCC/C=C\[C@H]2OC34C=CCN(Cc5ccccc5)C(=O)[C@H]3N(CCCCCO)C(=O)[C@@H]4C12` (stereo not given in full) came in with a composite z-score of -0.904.

Molecule `CN(C)CCCNC(=O)[C@@]1(Cc2ccccc2I)c2ccccc2C(=O)N(Cc2ccccc2)[C@H]1c1ccc(CO)cc1` came in with a composite z-score of 1.3.

For the molecule `COC(=O)c1c(CC[C@@H](CO)NC(=O)N[C@@H](Cc2ccccc2)Cn2cc(-c3cncn3C)nn2)oc(C(C)=O)c1C(=O)OC`, the composite z-score came to 1.21.

The molecule `CC(c1ccccc1)C(O)C1C=CC2C(=O)N(c3ccccc3)C(=O)C2N1Nc1ccc(C#N)cc1` (stereo not given) gave a composite z-score of 1.34.

On to `CC(=O)c1ccc(C(O)C2C=CC3C(=O)N(C)C(=O)C3N2NC(=O)OC(C)(C)C)cc1` (stereo not given), for which the composite z-score was found to be 1.29.

Regarding `C=CCC(OC(C)=O)[C@@H]1[C@@H](N(Cc2ccc(-c3ccccc3)cc2)C(=O)c2cccc3ccccc23)c2cc(OCCCO)ccc2N1C(=O)c1ccc2ccccc2c1` (stereo not given in full), the composite z-score was found to be 0.263.

Molecule `COC(=O)[C@@H]1N=C(c2ccc(OCCCO)cc2)O[C@@H]1c1ccccc1CN=[N+]=[N-]` yielded a composite z-score of 0.513.

`CCOC(=O)C1=CC[C@@H](c2ccccc2)N(S(=O)(=O)c2ccc(C)cc2)[C@H]1C#N` came in with a composite z-score of 1.2.

In the case of `CC#CCO[Si](C#CCCCCCC)(C(C)C)C(C)C`, the composite z-score is 0.204.

Turning to `C=CCC(OC(C)=O)[C@@H]1[C@@H](N(Cc2ccc(-c3ccccc3)cc2)C(=O)c2ccc(C)cc2)c2cc(OCCCO)ccc2N1C(=O)c1ccc2ccccc2c1` (stereo not given in full), the composite z-score is -0.15.

Molecule `COc1ccc(C(O)C2C=CC3C(=O)N(C)C(=O)C3N2Nc2ccc([N+](=O)[O-])cc2[N+](=O)[O-])cc1OCc1ccccc1` (stereo not given) returned a composite z-score of 1.32.

Molecule `CN1C(=O)C2C=CC(C(O)c3ccc(-c4ccccc4)s3)N(Nc3ccccc3)C2C1=O` (stereo not given) had a composite z-score of 1.24.

Take `N#Cc1ccc(C(O)C2C=CC3C(=O)NC(=O)C3N2Nc2ccccn2)cc1` (stereo not given): the composite z-score is -0.106.

`CCCC=C(CCC)[C@@H](NC(=O)c1ccco1)c1ccc(C(=O)OC)cc1` had a composite z-score of 1.31.

Consider `COc1ccc([Si](C)(C)[C@@H]2[C@@H](CC(=O)N(CCO)Cc3ccccc3)O[C@]3(C(=O)N(Cc4ccc(N5CCC5=O)cc4)c4ccccc43)[C@H]2C)cc1`, for which the composite z-score came to 0.0201.

For the molecule `Cc1ccc(F)cc1S(=O)(=O)N[C@@H]1CCN(Cc2ccc3[nH]ccc3c2)C1`, the composite z-score turned out to be 0.605.

`C=C(/C(=C/C[C@H](OC(=O)c1ccncc1)c1ccccc1OCCO)c1cc(C(=O)OC)ccc1OC)C(C)C` returned a composite z-score of 1.06.

As to `CCOC(=O)C1=CC[C@@H](c2ccc(F)cc2)N(S(=O)(=O)c2ccc(C)cc2)[C@H]1c1ccc([N+](=O)[O-])cc1`, the composite z-score was found to be 1.2.

`C=CC[C@@]1(C(=O)N(C)C)N=C(c2ccc(OCCCO)cc2)O[C@@H]1c1ccccc1`: the composite z-score is -0.108.

For the molecule `CC(C)C(=C=CC[C@@H](O)c1cccc(OCCO)c1)CCO`, the composite z-score was found to be 0.0316.

For the molecule `[N-]=[N+]=NCc1ccccc1C[C@]1(C(=O)N2CCOCC2)N=C(c2ccc(OCCCO)cc2)O[C@H]1c1ccccc1CN=[N+]=[N-]`, the composite z-score came to 1.3.

As for `COc1ccc(NN2C(C(O)c3cc(C(F)(F)F)cc(C(F)(F)F)c3)C=CC3C(=O)N(C4CCCCC4)C(=O)C32)cc1` (stereo not given), the composite z-score was 1.07.

For `CC=CC(O)C1C=CC2C(=O)N(C)C(=O)C2N1NC(=O)OC(C)(C)C` (stereo not given), the composite z-score was -0.0008.

On to `[N-]=[N+]=NCc1ccccc1[C@@H]1OC(c2ccc(OCCCO)cc2)=N[C@]1(Cc1ccccc1)C(=O)NCc1ccccc1`, for which the composite z-score was 0.826.

For `COCCOC(=O)N1C(=O)[C@@]2(c3cc(C#CCCO)ccc31)[C@H](C(=O)N1CCc3cc(OC)c(OC)cc3C1)[C@H]1C(=O)O[C@H](c3ccccc3)[C@H](c3ccccc3)N1[C@@H]2c1ccccc1OCCO`, the composite z-score turned out to be 1.32.

`C=CCOC(=O)[C@@H]1[C@H]2C(=O)O[C@H](c3ccccc3)[C@H](c3ccccc3)N2[C@H](c2ccc(OCCOC(=O)[C@H]3C[C@H]4C(=O)NCC(=O)N4[C@H]3c3ccc(O)cc3)cc2)[C@@]12C(=O)Nc1ccc(I)cc12` displayed a composite z-score of 1.29.

In the case of `C=CCC(OC(C)=O)[C@@H]1[C@@H](N(Cc2cc3ccccc3o2)C(=O)Cc2ccc(OC)cc2)c2cc(OCCCO)ccc2N1C(=O)Cc1ccc2ccccc2c1` (stereo not given in full), the composite z-score was -0.235.

`C[C@H]1C2[C@H](Cc3ccccc3)NC(=O)[C@]23C(=O)NCC(=O)N2CCC[C@H]2C(=O)NC/C=C\C/C=C/C3[C@@H]2O[C@]12C` (stereo not given in full) displayed a composite z-score of -0.158.

`COC(=O)C1=CC(CCCO)=CC(C2CC2)N(Cc2cccc(OC(F)(F)F)c2)C=C1C(=O)OC` (stereo not given) returned a composite z-score of 1.26.

In turn, `CCCCC(O)C1C=CC2C(=O)NC(=O)C2N1Nc1ccccn1` (stereo not given) came in with a composite z-score of -1.01.

Molecule `CCCCC(=C=CC[C@H](O)c1ccc(OCCO)cc1)C[C@H](O)c1ccccn1` registered a composite z-score of 1.18.

Take `CC(C)CNC(=O)[C@@H]1c2ccccc2C(=O)N(CC23CC4CC(CC(C4)C2)C3)[C@H]1c1ccc(CO)cc1`: the composite z-score is 0.985.

Take `CCN(CC)c1ccc(N2CC=CC34O[C@@H]5C=CCOC(=O)[C@@H]5[C@H]3C(=O)N(CCCO)[C@@H]4C2=O)cc1` (stereo not given in full): the composite z-score stood at 0.425.

The record behind these values is PubChem BioAssay.
